# Measurements published in PubChem BioAssay (EPA / NIEHS).
# Results filed as inconclusive are left out. Active and inactive are the calls of the source. Rule for the calls: active = hit-call score of the fitted dose curve at least 0.9, where 1 is the maximum; inconclusive = response in the unintended direction; inactive = score below 0.9.
# Biological target: human RAR-related Orphan Receptor gamma (RORg), RORC (gene 6097) (UniProt P51449)
# Assay: ATG_RORg_TRANS: Attagene TRANS-FACTORIAL HepG2 Assay for human RAR-related Orphan Receptor gamma (RORg) (AID 2283011)
# In short: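 Chimeric RORg-Gal4 transactivation in transfected HepG2; 24 h exposure; RT-PCR/capillary electrophoresis readout of reporter mRNA, DMSO baseline.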
# human RAR-related Orphan Receptor gamma (RORg), RORC (gene 6097), sequence (P51449 whole entry, looked up): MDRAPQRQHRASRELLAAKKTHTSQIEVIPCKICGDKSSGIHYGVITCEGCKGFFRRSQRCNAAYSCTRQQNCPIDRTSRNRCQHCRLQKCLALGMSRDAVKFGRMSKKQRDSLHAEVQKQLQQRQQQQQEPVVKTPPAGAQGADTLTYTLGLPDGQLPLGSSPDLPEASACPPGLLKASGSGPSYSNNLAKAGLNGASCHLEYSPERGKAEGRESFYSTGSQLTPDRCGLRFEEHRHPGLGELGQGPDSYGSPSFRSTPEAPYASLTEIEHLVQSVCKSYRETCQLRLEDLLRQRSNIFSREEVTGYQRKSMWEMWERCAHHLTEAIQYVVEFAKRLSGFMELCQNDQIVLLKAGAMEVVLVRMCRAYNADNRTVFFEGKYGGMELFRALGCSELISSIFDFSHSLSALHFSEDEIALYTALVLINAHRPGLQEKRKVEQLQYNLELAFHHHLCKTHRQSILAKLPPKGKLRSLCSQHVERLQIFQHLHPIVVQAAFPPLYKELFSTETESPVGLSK
row,Structure (SMILES),outcome
1,CC(C)(CO)CO,inactive
2,C1CCCNCC1,inactive
3,O=C1CCC(=O)N1,inactive
4,NC(=O)c1cccnc1,inactive
5,CCO[Si](CCC#N)(OCC)OCC,inactive
6,CCCCOC(=O)C(C)OC(=O)CCC (stereo not given),inactive
7,CN(C)C(=O)Nc1ccccc1,inactive
8,CN(C)CCC=C1c2ccccc2CCc2ccccc21,inactive
9,NC(N)=NC(N)=NCCc1ccccc1,inactive
10,Nc1ccn([C@H]2CC[C@@H](CO)O2)c(=O)n1,inactive

# Biological target: Retinoic acid receptor RXR-alpha (Homo sapiens) (UniProt P19793)
# Sequence (P19793 whole entry, looked up): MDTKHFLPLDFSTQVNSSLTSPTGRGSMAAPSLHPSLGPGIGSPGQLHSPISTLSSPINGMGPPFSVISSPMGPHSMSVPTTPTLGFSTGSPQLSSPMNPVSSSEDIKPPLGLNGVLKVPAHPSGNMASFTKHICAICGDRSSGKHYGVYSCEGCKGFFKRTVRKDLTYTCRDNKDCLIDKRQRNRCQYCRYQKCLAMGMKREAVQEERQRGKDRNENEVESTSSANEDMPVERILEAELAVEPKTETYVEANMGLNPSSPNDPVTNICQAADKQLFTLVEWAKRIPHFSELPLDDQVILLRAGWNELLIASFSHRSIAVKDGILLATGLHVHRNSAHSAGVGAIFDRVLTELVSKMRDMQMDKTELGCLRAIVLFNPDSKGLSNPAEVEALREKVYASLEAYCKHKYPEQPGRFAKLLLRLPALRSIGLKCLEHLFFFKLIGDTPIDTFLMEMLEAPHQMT
# Assay: ATG_RXRa_TRANS: Attagene TRANS-FACTORIAL HepG2 Assay for human Retinoid X Receptor alpha (RXRa) (AID 2283012)
# In short: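 Chimeric NR-GAL4 trans-activation in HepG2, 24 h treatment; reporter transcripts quantified by fluorescence on capillary electrophoresis, analysed for upward change from DMSO.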
row,Structure (SMILES),outcome
1,CC(=O)C1=C(C)[C@@H]2C[C@@]3(C1)[C@H](C)CC[C@H]3C2(C)C,inactive
2,CC1=CCC(=C(C)C)CC1,inactive
3,COc1ccc(N)c(C)c1,inactive
4,CN1CCc2cccc3c2[C@H]1Cc1ccc(O)c(O)c1-3,inactive
5,O=C(O)c1cccc(Cl)n1,inactive
6,CC1=CCC(C(C)C)=CC1,inactive
7,C=CCCCCCCCCC(=O)OCC,inactive
8,C=C(C)C(=O)OCCOCCOC(=O)C(=C)C,inactive
9,CCCCCCCCOC(C)=O,inactive
10,CCCCCCCOC(C)=O,inactive
11,CC(CO)(CO)[N+](=O)[O-],inactive
12,OC[C@@H](O)[C@H](O)[C@@H](O)[C@@H](O)CO,inactive
13,O=c1cc(-c2ccc(O)cc2)oc2cc(O)cc(O)c12,inactive
14,CC(=O)OC/C=C(C)/C=C/C=C(C)/C=C/C1=C(C)CCCC1(C)C,inactive
15,CCCCCC1C(=O)CCC1CC(=O)OC (stereo not given),inactive
16,CC1=CC(O)CC(C)(C)C1 (stereo not given),inactive
17,CCCCOCCOCCOCCO,inactive
18,NC(=O)c1cnccn1,inactive
19,NC(=O)NC(N)=O,inactive
20,CCCCCCC(C)O (stereo not given),inactive
21,C=CCOC(=O)/C=C\C(=O)OCC=C,inactive
22,CCC(C)(C)c1cc(O)c(C(C)(C)CC)cc1O,inactive
23,CCCCOCCOC(=O)c1ccccc1C(=O)OCCOCCCC,inactive
24,O=S(=O)(O)CCCN1CCOCC1,inactive
25,CCCc1ccc(N)cc1,inactive
26,CCCCCCCCCO,inactive
27,CCCCCC(=O)O[C@]1(C(C)=O)CC[C@H]2[C@@H]3CCC4=CC(=O)CC[C@]4(C)[C@H]3CC[C@@]21C,inactive
28,N#CCCCC(C#N)CCC#N (stereo not given),inactive
29,CCCCCC1CCC(=O)O1 (stereo not given),inactive
30,O=C(O)c1ccco1,inactive
